Among the data in PubChem BioAssay (NCATS) are Potency values, retold here.

Records with an inconclusive call do not appear. Where a call stands in place of a potency, no number is given. The source made the active and inactive calls. Calls come from the whole dose curve; as a rule, active = well fitted curve in the direction sought with a large enough effect; inconclusive = small, poorly fitted or top-dose-only effect, or another doubt; inactive = no such curve, though single readings can be large; an effect the other way counts as inactive or inconclusive.
Potency is the fitted concentration of half-maximal effect.

One assay in a line: qHTS of pediatric cancer cell lines to identify multiple opportunities for drug repurposing: Primary screen for MG 63 (6-TG R) cells (AID 1347105). Note: nearly all actives have a fitted effect of over 50% in size. To be noted: MG 63 (6-TG R) viability, CellTiter-Glo, 48 h; series mostly up to 46 µM. The method, boiled down:
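Cells seeded at 500-1,000 cells/well in growth media, rested 5 hours at 37 degrees C, 5% CO2, then dosed; MIPE compounds at 11-point (from 0.78 nM) and NPC at 8-point (from 0.59 nM) final concentrations. Viability by CellTiter-Glo luminescence after 48 hours.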
With `N=c1ccn2c(n1)O[C@H]1[C@@H](O)[C@@H](CO)O[C@H]12`, the Potency result is “inactive”. Still for that read-out and setting: the same measure for `C#C[C@]1(O)CC[C@@H]2[C@@H]3CCc4cc(O)ccc4[C@H]3CC[C@@]21C`: 23.5 µM (active). Still for that read-out and setting: the same measure for `N#Cc1ccc(COC[C@H]2O[C@@H](n3c(NCc4ccc(Cl)c(Cl)c4)nc4c(N)ncnc43)[C@@H](O)[C@@H]2O)cc1`: “inactive”; for `CCNC(=O)Nc1ccc(-c2nc3c(c(N4CCOC[C@H]4C)n2)CCN(C2COC2)C3)cc1`: 0.743 µM (active); for `O=C(Nc1nnc(-c2ccco2)o1)c1cc(-c2ccccc2)nc2ccccc12`: 14.8 µM (active).

The next assay is described as follows: qHTS of pediatric cancer cell lines to identify multiple opportunities for drug repurposing: Primary screen for control Hh wild type fibroblast cells (AID 1347106). Note: nearly all actives have a fitted effect of over 55% in size. As to conditions: Hh wild-type fibroblast viability, CellTiter-Glo luminescence, 48 h; series mostly up to 46 µM. Put shortly: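 Viability after 48 h compound treatment at 37C, 500-1,000 cells/well, read as ATP luminescence with CellTiter-Glo. Primary screens used 11-point (MIPE, 0.78 nM-46 µM) or 8-point (NPC, 0.59 nM-46 µM) final concentrations; follow-up screens used 11-point dilutions.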
(In qHTS, concentration-response curves come from the screen itself.)
With `c1ccc2c(Oc3nc(Nc4ccc(N5CCOCC5)cc4)c4ncn(C5CCCCC5)c4n3)cccc2c1`, the Potency entry was “inactive”. Same read-out and setting: the same measure for `O=[N+]([O-])c1cn2c(n1)OC[C@@H](OCc1ccc(OC(F)(F)F)cc1)C2`: “inactive”. The same measure, in the same setting: the same measure for `CCc1nc(-c2cccc(C)c2)c(-c2ccnc(NC(=O)c3ccccc3)c2)s1`: “inactive”; for `Nc1cccc2c1C(=O)N(C1CCC(=O)NC1=O)C2=O` (stereo not given): “inactive”; for `COc1cc(C(C)C)c(Oc2cnc(NC(CO)CO)nc2N)cc1I`: “inactive”. Regarding `Cc1ccc(-n2[nH]c(C)c(N=Nc3cccc(-c4cccc(C(=O)O)c4)c3O)c2=O)cc1C`, the Potency entry is “inactive”. As to `CC1=C(C(=O)Nc2cc3cn[nH]c3cc2F)C(c2ccc(Cl)cc2F)N=C(c2ccnc(Cl)c2)N1` (stereo not given), the Potency result is “inactive”. Same read-out and setting: the same measure for `Cc1coc2c1C(=O)C(=O)c1c-2ccc2c(C)cccc12`: “inactive”; for `CC(C)n1cnc2c(NCCc3ccc(O)cc3)nc(-c3csc4ccccc34)nc21`: “inactive”; for `FC(F)(F)c1ccc(Nc2nc3ccc(Oc4ccnc(-c5ncc(C(F)(F)F)[nH]5)c4)cc3[nH]2)cc1`: “inactive”. As to `CS(=O)(=O)N1CCc2c(-c3cnc(N)nc3)nc(N3CCOCC3)nc21`, the Potency entry was “inactive”.

As to `COc1cc2c(cc1O)CCC1C2CC[C@@]2(C)C1CC[C@@H]2O` (stereo not given in full), the Potency result is “inactive”.

For `COc1cc2ncnc(Nc3cccc(Br)c3)c2cc1OC`, the Potency entry is “inactive”. Same read-out and setting: the same measure for `CN(CC(=O)N(Cc1ccc(C2CCCCC2)cc1)c1ccc(C(=O)O)c(O)c1)S(=O)(=O)c1c(F)c(F)c(F)c(F)c1F`: “inactive”; for `C[C@@H](Cc1cc2c(c(C(N)=O)c1)N(CCCO)CC2)NCCOc1ccccc1OCC(F)(F)F`: “inactive”; for `N#CC(=Cc1ccc(O)c(O)c1)C(=O)NCc1ccccc1`: “inactive”. Still for that read-out and setting: next, `COC(=O)C1C2CC3c4[nH]c5cc(OC)ccc5c4CCN3CC2CC(OC(=O)c2cc(OC)c(OC)c(OC)c2)C1OC` (stereo not given): “inactive”; `CCCCCN=C(N)NN=Cc1c[nH]c2ccc(OC)cc12`: “inactive”. On the same count and under the same terms, the same measure for `C=CC[C@@H]1C=C(C)C[C@H](C)C[C@H](OC)[C@H]2O[C@@](O)(C(=O)C(=O)N3CCCC[C@H]3C(=O)O[C@H](C(C)=C[C@@H]3CC[C@H](O)[C@H](OC)C3)[C@@H](C)[C@@H](O)CC1=O)[C@@H](C)C[C@@H]2OC`: “inactive”; for `N#Cc1c(C2CCNCC2)cc(-c2c(O)cccc2OCC2CC2)nc1N`: “inactive”; for `C#C[C@]1(O)CC[C@@H]2[C@@H]3CCc4cc(O)ccc4[C@H]3CC[C@@]21C`: “inactive”. As for `C[C@]12CC[C@@H]3c4ccc(O)cc4CC[C@H]3[C@H]1CC[C@H]2O`, the Potency entry was “inactive”. Still for that read-out and setting: next, `N#Cc1ccc(COC[C@H]2O[C@@H](n3c(NCc4ccc(Cl)c(Cl)c4)nc4c(N)ncnc43)[C@@H](O)[C@@H]2O)cc1`: “inactive”; `NS(=O)(=O)OC[C@@H]1C[C@@H](n2ccc3c(N[C@H]4CCc5ccccc54)ncnc32)C[C@H]1O`: 6.62 µM (active); `O=C(Nc1nnc(-c2ccco2)o1)c1cc(-c2ccccc2)nc2ccccc12`: “inactive”.
